Assay outcomes deposited in PubChem by National Center for Advancing Translational Sciences (NCATS).
HP1b chromo inh = HTS for Inhibitors of HP1-beta Chromodomain Interactions with Methylated Histone Tails; Chromobox protein homolog 1 (Homo sapiens), P83916; AlphaScreen HP1-beta / biotin-H3K9me3 peptide binding; Potency, µM (doses to about 114 µM), actives largely listed as inhibitors; actives 0.56% (n = 390,000); also: nearly all actives have a fitted effect of over 70% in size
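HP1-beta protein (50 nM final) preincubated 30 min at room temperature with biotinylated H3(1-18)K9me3 peptide (50 nM) in PBS pH 7.4, 0.01% Tween-20, then compound added for 30 min. AlphaScreen streptavidin donor/nickel chelate acceptor beads (10 ug/mL final), 30 min dark, luminescence read.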
PLK1 PBD inh = qHTS for Inhibitors of PLK1-PDB (polo-like kinase 1 - polo-box domain): Primary Screen | Serine/threonine-protein kinase PLK1 (Homo sapiens), P53350 | Plk1 PBD binding of FITC phosphopeptide, fluorescence polarization | Potency, µM, hits mostly inhibitors | actives 2.8% (n = 360,000) | AID 720504, 2013; also: series mostly up to about 57 µM; nearly all actives have a fitted effect of over 65% in size
G9a inh = qHTS Assay for Inhibitors of Histone Lysine Methyltransferase G9a. AID 504332, 2011. Histone-lysine N-methyltransferase EHMT2 (Homo sapiens), Q96KQ7. G9a H3K9 monomethylation, AlphaScreen, 2 h. Potency, µM (doses to about 102 µM), hits mostly inhibitors. actives 8.8% (n = 350,000); also: nearly all actives have a fitted effect of over 75% in size
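Using a bead-based AlphaScreen, monomethylated H3K9 product from 2 h room-temperature reactions (G9a 20 nM, peptide 500 nM, SAM 20 uM) was detected with 0.5 ug/mL rabbit anti-H3K9me1 antibody.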
JMJD2A Tudor inh = qHTS Assay for Inhibitors of JMJD2A-Tudor Domain; Lysine-specific demethylase 4A (Homo sapiens), O75164; AlphaScreen JMJD2A-Tudor / H3K4me3 peptide binding; Potency, µM (series often up to 114 µM), actives largely listed as inhibitors; actives 4.4% (n = 390,000); also: nearly all actives have a fitted effect of over 50% in size
BAZ2B inh = qHTS Assay for Inhibitors of BAZ2B; Bromodomain adjacent to zinc finger domain protein 2B (Homo sapiens), Q9UIF8; AlphaScreen BAZ2B-H3K14Ac peptide displacement; Potency, µM (doses to about 114 µM), actives largely listed as inhibitors; actives 4.4% (n = 360,000); also: nearly all actives have a fitted effect of over 60% in size
Target sequence (Q9UIF8 whole entry, looked up, the tested form may be a part): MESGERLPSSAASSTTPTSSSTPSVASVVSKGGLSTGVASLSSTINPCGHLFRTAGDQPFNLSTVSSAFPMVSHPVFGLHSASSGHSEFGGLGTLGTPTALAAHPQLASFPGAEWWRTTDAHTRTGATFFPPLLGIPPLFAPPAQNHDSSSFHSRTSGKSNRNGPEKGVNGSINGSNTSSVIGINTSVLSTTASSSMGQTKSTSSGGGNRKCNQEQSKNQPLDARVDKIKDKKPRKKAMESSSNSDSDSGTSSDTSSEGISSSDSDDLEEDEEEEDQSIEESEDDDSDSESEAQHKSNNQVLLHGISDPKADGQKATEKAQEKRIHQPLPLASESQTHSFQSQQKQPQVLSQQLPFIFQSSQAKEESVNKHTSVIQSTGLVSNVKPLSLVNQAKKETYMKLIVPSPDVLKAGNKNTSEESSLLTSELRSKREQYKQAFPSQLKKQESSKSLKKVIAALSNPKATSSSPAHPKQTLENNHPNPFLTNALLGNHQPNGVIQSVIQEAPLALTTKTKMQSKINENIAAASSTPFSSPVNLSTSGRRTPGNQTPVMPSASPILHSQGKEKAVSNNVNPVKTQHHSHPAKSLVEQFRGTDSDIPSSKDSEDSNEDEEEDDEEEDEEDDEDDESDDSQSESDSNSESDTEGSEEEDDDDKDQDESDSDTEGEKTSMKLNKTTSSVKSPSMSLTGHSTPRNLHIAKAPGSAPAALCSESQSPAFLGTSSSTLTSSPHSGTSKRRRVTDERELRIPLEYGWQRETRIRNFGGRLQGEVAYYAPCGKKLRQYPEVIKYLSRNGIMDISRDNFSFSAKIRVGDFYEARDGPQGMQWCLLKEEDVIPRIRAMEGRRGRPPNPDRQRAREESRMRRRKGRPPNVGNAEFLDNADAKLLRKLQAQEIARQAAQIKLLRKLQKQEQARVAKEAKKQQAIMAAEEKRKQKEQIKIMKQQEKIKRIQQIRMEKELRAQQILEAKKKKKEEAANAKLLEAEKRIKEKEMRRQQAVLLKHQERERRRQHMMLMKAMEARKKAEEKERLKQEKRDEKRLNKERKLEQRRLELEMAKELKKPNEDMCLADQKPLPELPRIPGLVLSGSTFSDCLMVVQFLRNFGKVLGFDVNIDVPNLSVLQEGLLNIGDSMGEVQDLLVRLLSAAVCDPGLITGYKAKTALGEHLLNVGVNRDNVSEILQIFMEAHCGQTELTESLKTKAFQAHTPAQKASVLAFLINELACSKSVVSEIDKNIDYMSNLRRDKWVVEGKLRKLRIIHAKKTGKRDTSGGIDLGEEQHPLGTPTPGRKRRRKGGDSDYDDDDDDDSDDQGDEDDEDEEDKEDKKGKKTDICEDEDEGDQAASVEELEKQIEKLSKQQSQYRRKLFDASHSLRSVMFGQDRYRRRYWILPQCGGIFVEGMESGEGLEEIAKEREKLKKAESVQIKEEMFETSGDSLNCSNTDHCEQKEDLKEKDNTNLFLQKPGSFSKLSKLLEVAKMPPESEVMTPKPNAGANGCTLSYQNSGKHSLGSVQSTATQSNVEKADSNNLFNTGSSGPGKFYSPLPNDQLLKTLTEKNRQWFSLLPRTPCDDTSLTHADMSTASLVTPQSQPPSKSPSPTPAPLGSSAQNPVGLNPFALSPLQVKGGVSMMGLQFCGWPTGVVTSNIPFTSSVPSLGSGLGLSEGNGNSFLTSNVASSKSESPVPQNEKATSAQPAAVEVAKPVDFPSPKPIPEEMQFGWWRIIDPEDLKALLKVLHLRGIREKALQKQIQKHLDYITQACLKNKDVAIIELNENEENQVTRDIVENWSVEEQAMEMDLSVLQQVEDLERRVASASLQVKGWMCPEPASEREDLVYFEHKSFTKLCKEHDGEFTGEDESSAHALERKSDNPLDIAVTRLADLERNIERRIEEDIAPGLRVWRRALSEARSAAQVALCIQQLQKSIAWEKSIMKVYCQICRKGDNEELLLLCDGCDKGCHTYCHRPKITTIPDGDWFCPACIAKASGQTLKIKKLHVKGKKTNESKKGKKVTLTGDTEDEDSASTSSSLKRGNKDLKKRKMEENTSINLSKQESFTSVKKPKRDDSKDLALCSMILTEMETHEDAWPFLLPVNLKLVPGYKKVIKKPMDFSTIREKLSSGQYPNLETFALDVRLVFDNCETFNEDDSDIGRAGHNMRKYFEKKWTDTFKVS
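Protein-peptide AlphaScreen: BAZ2B 50 nM, b-H3K14Ac 50 nM, 1x PBS pH 7.4 + 0.01% Tween-20. Preincubation 30 min RT; cpd 30 min RT (top 110 uM); beads 20 min RT, light-protected.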
PI5P4K alpha inh = qHTS for Inhibitors of phosphatidylinositol 5-phosphate 4-kinase (PI5P4K); max response, %; actives 1.2% (n = 330,000); PI5P4Kalpha enzyme, ADP-Glo luminescence, 60 min; active compounds read low; AID 652105, 2013; Phosphatidylinositol 5-phosphate 4-kinase type-2 alpha (Homo sapiens), P48426; active = max response of -50% or lower; inconclusive = between -30% and -50%; inactive = -30% or higher; also: value at the top dose of about 77 µM
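Human PI5P4Kalpha with substrate in 0.038 M HEPES pH 7.4, 0.28 mM EGTA, 0.1% CHAPS, 5% DMSO; reaction started with 5 microM ATP (final), 60 min at room temperature. ADP formed read by ADP-Glo luminescence.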
A number is an active result; i = inactive; ? = inconclusive; nt = no result given; [ ] = dose if it differs, or a comment. Shown are actives, neighbours in structure and some others; about 12% of the full set was active somewhere. Unless noted, calls follow the shape of the dose curve; as a rule, active = well fitted curve in the direction sought with a large enough effect; inconclusive = small, poorly fitted or top-dose-only effect, or another doubt; inactive = no such curve, though single readings can be large; an effect the other way counts as inactive or inconclusive.

SMILES	HP1b chromo inh	PLK1 PBD inh	G9a inh	JMJD2A Tudor inh	BAZ2B inh	PI5P4K alpha inh
COc1cc2c(cc1OC)C(C(=O)Nc1cccc(C)n1)C(c1cccnc1)N(C)C2=O (centres undefined)	i	i	i[12.7 µM]	i	i	i
Cn1cccc1CNC1CCCCC1	i	i	50µM	i	i	nt
COc1ccc2c(c1)Oc1ncn(CCN3CCOCC3)c(=N)c1C2c1ccc(OC)c(OC)c1 (centres undefined)	nt	nt	nt	i	nt	nt
CC(=O)c1cccc(NC(=S)N2CCc3ccccc32)c1	i	?	35µM	i	i	i
CC(=O)c1ccc(NC(=O)/C(=C\c2ccc(F)cc2)NC(=O)c2ccco2)cc1	i	i	i	i	i	i
CN1CCN(c2ccc(NC(=O)c3ccc(Cl)cc3)cn2)CC1	i	i	?	i	i	i
NC1=NC(=O)/C(=C\c2ccco2)S1	56.2µM	i	i[12.7 µM]	50.1µM	79.4µM	-96.3
CCN(C(=O)CCNC(=O)Cn1cnc2ccccc2c1=O)c1cc(OC)ccc1OC	i	nt	i	i	i	nt
CC(=O)NC(c1cccs1)c1cc(Cl)c2ccccc2c1O (centres undefined)	i	nt	i[0.501 µM]	i	i	nt
CCN(CC)c1ccc(/C=N/NC(=O)c2ccoc2C)c(O)c1	i	i	i	i[11.4 µM]	i	i
COc1ccccc1NS(=O)(=O)c1cc(NC(=O)c2ccncc2)ccc1N1CCOCC1	?	13µM	?	i	i	i
CCCNC(=O)C1(C)CCCN(C(=O)c2ccc(F)cc2Cl)C1 (centres undefined)	nt	i	nt	nt	nt	i
O=C(Nc1ccc2ccccc2c1)[C@@H]1C[C@H]1[C@@H](NP(=O)(c1ccccc1)c1ccccc1)c1ccccc1	i	i	50µM	i	i	i
Cc1cccc([S+](=O)([O-])NC2CCN(C#N)CC2)c1	nt	nt	nt	i	nt	nt
COc1ccc(C(=O)Nc2nnc(C(F)(F)F)s2)cc1	?	27µM	i	56µM	i	i
O=C(N/N=C/c1ccncc1)c1ccccc1	i	i	i[0.501 µM]	i	i	i
CN1CCN(S(=O)(=O)c2ccc(Cl)s2)CC1	i	i	?	i	i	i
CCOc1cc(C(N)=O)cc(Cl)c1OCC	i	21µM	i[12.7 µM]	?	i	i
CCOC(=O)N1CCN(C(=S)NC(=O)c2cncc(Br)c2)CC1	i	19µM	4µM	i	i	i
Cc1ccc(-c2nn(-c3cc(N4CCNCC4)ccc3[N+](=O)[O-])c(=O)c3ccccc23)cc1	?	i	32µM	?	i	i
CN(C1CCCCC1)S(=O)(=O)c1cccc(C#N)c1	i	24µM	i	i	i	i
COC(=O)c1ccccc1NC(=O)c1ccc2c(c1)CCN2S(=O)(=O)c1ccc(C)cc1	i	nt	i	i	i	nt
O=C(c1ccc2c(c1)C(=O)N(Cc1ccco1)C2=O)N1CCOCC1	i	i	?	i	i	nt
CCOC(=O)c1cnc2ccc(OC(F)(F)F)cc2c1Nc1ccccc1C(=O)O	i	nt	i	i	i	nt
CC1(C(=O)NS(=O)(=O)c2cccs2)CCN1C(=O)C1CCCCC1 (centres undefined)	nt	i	nt	nt	nt	i
SMILES	HP1b chromo inh	PLK1 PBD inh	G9a inh	JMJD2A Tudor inh	BAZ2B inh	PI5P4K alpha inh
CCc1ccc2[nH]c(C(=O)Nc3ccc(F)cc3Br)cc2c1	i	i	45µM	i	i	i
Cc1ccccc1/C=N/n1c(-c2ccccn2)n[nH]c1=S	i	i	0.89µM	3.2µM	8.9µM	i
N#Cc1nc(-c2ccco2)oc1N1CCN(c2ccccc2)CC1	?	i	?	?	13µM	i
COc1ccc(NC(=O)CSc2nnc(-c3cccnc3)s2)cc1	i	i	i	i	i	i
COc1ccc(N2CCN(Cc3cc4c(cc3O)CCC4)CC2)cc1	i	i	?	16µM	32µM	nt
Cc1ccc(/C=N/N2CCN(Cc3ccc(C)cc3)CC2)cc1	i	i	?	?	35µM	i
O=C(Nc1ccc(O)cc1C(=O)O)c1ccc2c(c1)C(=O)N(Cc1ccco1)C2=O	i	i	?	?	50µM	nt
COc1ccc(CNC2CCCc3ccccc32)cc1OC (centres undefined)	i	?	?	11.2µM	70.8µM	i
COc1ccc(CNC(C)C2COc3ccccc3O2)c(OC)c1 (centres undefined)	?	i	10µM	3.5µM	50µM	i
O=C(c1ccco1)N1CCC[C@@]2(CCN(c3cccc(-c4ccccc4)c3)C2)C1	nt	nt	i[12.7 µM]	nt	nt	nt
CCOc1ccc2[nH]c(O)c(NC(C)=O)c2c1	i	i	?	i	i	nt
CC(C(=O)N1CCN(C=O)CC1)N1C(=O)c2ccccc2C1=O (centres undefined)	i	18.9µM	i	i[11.4 µM]	i	i
Cc1cc(C(=O)CCl)c(C)n1-c1ccon1	i	27µM	i	i	i	i
COc1ccc(-c2nc3cnc(OC)nc3n(C)c2=O)cc1	nt	nt	i[0.501 µM]	nt	nt	nt
CCN(CC)c1ccc(NC(=O)CN(C)S(=O)(=O)c2cccc3nsnc23)c(C)c1	?	nt	18µM	?	nt	nt
O=C(Nc1cc(N2CCOCC2)ncn1)NC1(C(F)(F)F)Oc2ccccc2O1	i	i	2.2µM	89µM	i	i
O=S(=O)(c1cccc(C(F)(F)F)c1)N1CCN(CC(O)COCc2ccccc2)CC1 (centres undefined)	?	i	nt	12.6µM	nt	i
Oc1ccc(NCc2cccc(OCc3ccc(F)cc3)c2)cc1	?	i	nt	40µM	i	i
CC(C)(C)OC(=O)N1CCC(NC(=O)c2[nH]cnc2C(=O)Nc2ccc(Cl)cc2)CC1	i	i	i[0.501 µM]	i	i	i
CCOc1ccccc1NC(=O)c1c(NC(=O)Cc2ccccc2)sc2c1CCCC2	i	nt	i	i	i	nt
COc1ccc(N2CCN(C(=O)c3ccc(NS(=O)(=O)c4ccc(F)c(F)c4)cc3)CC2)cc1	i	i	56.2µM	89.1µM	50.1µM	i
Cc1ccc(Cn2ncc3c(NCCCN(C)C)ncnc32)cc1	i	i	?	i	i	i
CN(C(=O)CSc1ncccc1C(=O)O)c1ccccc1	i	i	i[12.7 µM]	i	i	nt
CCCOc1cccc(C2/C(=C(/O)c3ccc4c(c3)CC(C)O4)C(=O)C(=O)N2CCN2CCOCC2)c1 (centres undefined)	i	i	50µM	i	i	i
CCn1cnc2c1c(=O)n(Cc1cccc(Br)c1)c(=O)n2Cc1ccccc1	i	?	i	71µM	i	i
